High-throughput results (PubChem BioAssay)
These entries were drawn from the full list.
aSyn 5UTR act = Activators working through SNCA 5'UTR binding (MLPCN); alpha-synuclein 5'UTR reporter, activators screen; activity score, % (tested at 7.5 µM), hits read low; hit rate 7.1% among 300,000; AID 1814; in the data active means activity score below about -60%
* marks the source's active call; other numbers are inactive results.

Cc1cnc(C(=O)Nc2nccs2)cn1 was read as aSyn 5UTR act -80.7*.
For CC(C)CCNC(=O)C(=O)Nc1ccccc1 the results were aSyn 5UTR act -155.2*.
For Cc1ccc(C(c2cc(Cl)c3cccnc3c2O)N2CCN(C)CC2)cc1 (configuration not stated) the results were aSyn 5UTR act 66.3.
COc1ccc(NC(=O)Nc2nnc(-c3ccncc3)s2)cc1 was read as aSyn 5UTR act -100.4*.
Screening COc1ccc(C)cc1NC(=O)CSc1nnc(-c2ccc(C)cc2)o1 returned aSyn 5UTR act -108.8*.
O=C(CCc1ccccc1)Nc1ccc(F)cc1F was read as aSyn 5UTR act -67.8*.
`Cc1ccc(NC(=O)n2ncc3c(C)cccc32)cc1F` gave aSyn 5UTR act -70.9*.
For Cc1nc(Cl)sc1C(=O)Nc1ccccc1 the results were aSyn 5UTR act -66.6*.
`COC(=O)CSc1nc2cc3c(cc2cc1C#N)OCO3` gave aSyn 5UTR act -200.9*.
Screening Cc1c(C(=O)N2C[C@@H](C)O[C@@H](C)C2)oc2c(F)cccc12 returned aSyn 5UTR act -73.4*.
Cn1c(N)c(C(=O)Nc2ccc3ccccc3c2)sc1=S was read as aSyn 5UTR act -186.2*.
For CCc1ccc(NC(=O)c2cc(CC(C)C)on2)cc1 the results were aSyn 5UTR act -120.5*.
Cn1nc(-c2ccc(Cl)cc2)c2cc(C(=O)NCCN3CCOCC3)sc21 was read as aSyn 5UTR act -106.8*.
O=c1cc(-c2ccc(O)c(O)c2)oc2cc(O)cc(O)c12 was read as aSyn 5UTR act -206.6*.
For COC(=O)c1ccc(COC(=O)c2cccnc2Cl)cc1 the results were aSyn 5UTR act -68.3*.
`Cc1cc(NC(c2cccnc2)c2ccc3cccnc3c2O)no1` (configuration not stated) gave aSyn 5UTR act 77.3.
For COc1ccc2nc(NC(=O)c3cccs3)sc2c1 the results were aSyn 5UTR act -78.3*.
Screening Cc1ccnc(NC(=O)CCC2CCCCC2)c1 returned aSyn 5UTR act -193.3*.
CS(=O)(=O)N1N=C(c2ccc3nccnc3c2)CC1c1ccccc1 (configuration not stated) was read as aSyn 5UTR act -79.1*.
O=C1CC(c2cc(-c3ccccc3)no2)C1 was read as aSyn 5UTR act -98.9*.
For O=[N+]([O-])c1ccc(NCc2ccccc2)nc1 the results were aSyn 5UTR act -67.5*.
For Cc1ccc(CNC(=O)Nc2ccccc2)cc1 the results were aSyn 5UTR act -186.9*.
O=C(CSc1nc2ccccc2[nH]1)c1ccccc1F was read as aSyn 5UTR act -162.2*.
`Cc1ccc(C2=NN3C(C2)c2ccccc2OC32C(=O)Nc3ccccc32)cc1` (configuration not stated) gave aSyn 5UTR act -147.6*.
`Cc1[nH]nc(Nc2ccccc2)c1[N+](=O)[O-]` gave aSyn 5UTR act -72.4*.
For CN(C)c1ccc(N=Cc2nc(-c3ccccc3)oc2OC(=O)c2cccc(Br)c2)cc1 the results were aSyn 5UTR act -165.9*.
Screening O=C(Nc1ncc(Cc2cccc(Cl)c2)s1)C1CCCO1 (configuration not stated) returned aSyn 5UTR act -161.3*.
Screening Cc1cccc(-c2noc(-c3cc4ccccc4oc3=O)n2)c1 returned aSyn 5UTR act -157.7*.
Screening c1ccc(-c2noc(C34CC5CC(CC(C5)C3)C4)n2)cc1 returned aSyn 5UTR act -69.5*.
`CCCc1nnc(NC(=S)Nc2ccccc2)s1` gave aSyn 5UTR act -126.6*.
Screening COc1ccc(/C=N/Nc2ccccn2)cc1OC returned aSyn 5UTR act -114.5*.
Screening CCCOC1CCCN(C(=O)CCc2nnc(Cc3cccc(C)c3)o2)C1 (configuration not stated) returned aSyn 5UTR act -163.6*.
Cn1c(SCc2ccccc2)nnc1-c1ccc(O)cc1 was read as aSyn 5UTR act -76.2*.
For Cc1ccccc1NC(=O)c1ccc2ccccc2c1 the results were aSyn 5UTR act -149.7*.
COC(=O)c1ccc(NC(=O)c2cc3sccc3n2C)cc1 was read as aSyn 5UTR act -78.9*.
For O=C(Nc1cccc(NC(=O)c2cc([N+](=O)[O-])ccc2Cl)n1)c1cc([N+](=O)[O-])ccc1Cl the results were aSyn 5UTR act 48.4.
For CC(C)(C)C(=O)Nc1nc(-c2ccc3c(c2)OCO3)cs1 the results were aSyn 5UTR act -146.9*.
For Cc1ccc(NC(=O)c2ccc(C(C)(C)C)cc2)cc1[N+](=O)[O-] the results were aSyn 5UTR act -159.5*.
Screening CCOc1ccc(C(=O)Nc2nnc(SCC(=O)NCC3CCCO3)s2)cc1 (configuration not stated) returned aSyn 5UTR act 75.9.
For CCCSc1ccc(C(=O)Nc2ccc(F)cc2F)cn1 the results were aSyn 5UTR act -86.6*.
For COc1cc(-c2ccc(NC(=O)NC3CC3)c(OC)c2)ccc1NC(=O)NC1CC1 the results were aSyn 5UTR act -99.1*.
Screening COc1ccc(-c2ccc(SC)nn2)cc1 returned aSyn 5UTR act 75.0.
For CCOC(=O)c1sc(NC(=S)NC(=O)C23CC4CC(CC(C4)C2)C3)cc1C the results were aSyn 5UTR act -103.9*.
`O=C(/C=C/Nc1ccc([N+](=O)[O-])cc1)c1ccc(Br)cc1` gave aSyn 5UTR act -74.5*.
`CCNc1nc(N)nc(Oc2ccc(C(=O)OC)cc2)n1` gave aSyn 5UTR act -71.2*.
`O=C(Nc1nc(NC(=O)c2ccco2)n(-c2ccccc2)n1)c1ccccc1` gave aSyn 5UTR act 79.0.
Cc1ccnc(NC(=O)c2cnc(Cl)c(Cl)c2)c1 was read as aSyn 5UTR act -61.7*.
Screening O=C(NN=C1C2CC3CC(C2)CC1C3)c1cccs1 returned aSyn 5UTR act -86.8*.
`CC(C)c1ccc(NC(=S)NNC(=O)c2cccs2)cc1` gave aSyn 5UTR act -95.3*.
Nc1ccc(S(=O)(=O)Nc2nccc(/C=C/c3ccc(Cl)cc3Cl)n2)cc1 was read as aSyn 5UTR act -66.8*.
`O=C(Nc1cccc(S(=O)(=O)N2CCCCCC2)c1)c1ccc2ccccc2n1` gave aSyn 5UTR act -89.0*.
`O=C1C=C(c2ccc3[nH]ccc3c2)CCC1` gave aSyn 5UTR act -150.7*.
Cc1ccc2oc(-c3ccc(NC(=O)c4ccc5c(c4)OCO5)cc3)nc2c1 was read as aSyn 5UTR act -104.9*.
`O=S(=O)(c1ccc(-c2nnc(SCc3nnc(-c4ccccc4)o3)o2)cc1)N1CCCC1` gave aSyn 5UTR act -117.1*.
`Cc1ccc(C(=O)Oc2ccc(/C=C3\C(=N)N4N=C(N5CCOCC5)SC4=NC3=O)cc2)cc1` gave aSyn 5UTR act -61.9*.
`Cc1cccc(OCc2nc3ccccc3c(=O)n2N)c1` gave aSyn 5UTR act -71.4*.
CCC(C)(C)c1ccc2c(c1)C(=O)c1ccccc1C2=O was read as aSyn 5UTR act -71.5*.
Screening COCCOC(=O)c1[nH]c2c(c1C)C(=O)C(C(=O)OC)C(C)C2 (configuration not stated) returned aSyn 5UTR act -87.7*.
Screening CC1CCN(c2nc3ccc(C(=O)N4CCN(Cc5ccc6c(c5)OCO6)CC4)cc3s2)CC1 returned aSyn 5UTR act -155.6*.
OC(COc1ccc2ccccc2c1Cl)CN1CCOCC1 (configuration not stated) was read as aSyn 5UTR act -150.4*.
Screening COCCNC(=O)c1ccc2c(c1)ncn2-c1cccc(C)c1 returned aSyn 5UTR act -74.8*.
For Cc1ccc(NC(=O)c2ccc(F)cc2F)cc1 the results were aSyn 5UTR act -195.0*.
